# Reference: ChEMBL document CHEMBL2218924, “A broad activity screen in support of a chemogenomic map for kinase signalling research and drug discovery” (Biochem J, 2013)
# Target: Insulin receptor (Homo sapiens) (UniProt P06213)
# Details: at 10 µM
# Insulin receptor (Homo sapiens), sequence (P06213 28-758 limits assumed): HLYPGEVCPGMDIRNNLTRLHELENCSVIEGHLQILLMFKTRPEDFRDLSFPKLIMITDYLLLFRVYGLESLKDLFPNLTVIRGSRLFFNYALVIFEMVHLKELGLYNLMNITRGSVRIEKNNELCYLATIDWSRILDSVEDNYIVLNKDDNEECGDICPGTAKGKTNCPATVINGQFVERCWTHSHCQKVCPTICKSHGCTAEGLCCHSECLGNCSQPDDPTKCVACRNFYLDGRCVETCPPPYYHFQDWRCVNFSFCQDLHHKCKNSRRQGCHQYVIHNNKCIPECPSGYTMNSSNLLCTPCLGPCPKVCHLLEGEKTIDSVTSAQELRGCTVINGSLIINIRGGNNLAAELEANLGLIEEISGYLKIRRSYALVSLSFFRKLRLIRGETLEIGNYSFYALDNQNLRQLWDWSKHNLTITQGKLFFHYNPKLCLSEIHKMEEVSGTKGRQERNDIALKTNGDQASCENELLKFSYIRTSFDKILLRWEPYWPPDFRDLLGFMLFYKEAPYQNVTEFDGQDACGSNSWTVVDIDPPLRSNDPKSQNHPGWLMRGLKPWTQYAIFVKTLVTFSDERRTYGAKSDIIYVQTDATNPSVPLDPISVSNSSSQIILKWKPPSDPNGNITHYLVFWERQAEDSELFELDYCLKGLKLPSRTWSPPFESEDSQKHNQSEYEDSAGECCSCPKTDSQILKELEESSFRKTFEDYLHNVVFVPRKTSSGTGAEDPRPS
# Insulin receptor (Homo sapiens), sequence (P06213 763-1382 limits assumed): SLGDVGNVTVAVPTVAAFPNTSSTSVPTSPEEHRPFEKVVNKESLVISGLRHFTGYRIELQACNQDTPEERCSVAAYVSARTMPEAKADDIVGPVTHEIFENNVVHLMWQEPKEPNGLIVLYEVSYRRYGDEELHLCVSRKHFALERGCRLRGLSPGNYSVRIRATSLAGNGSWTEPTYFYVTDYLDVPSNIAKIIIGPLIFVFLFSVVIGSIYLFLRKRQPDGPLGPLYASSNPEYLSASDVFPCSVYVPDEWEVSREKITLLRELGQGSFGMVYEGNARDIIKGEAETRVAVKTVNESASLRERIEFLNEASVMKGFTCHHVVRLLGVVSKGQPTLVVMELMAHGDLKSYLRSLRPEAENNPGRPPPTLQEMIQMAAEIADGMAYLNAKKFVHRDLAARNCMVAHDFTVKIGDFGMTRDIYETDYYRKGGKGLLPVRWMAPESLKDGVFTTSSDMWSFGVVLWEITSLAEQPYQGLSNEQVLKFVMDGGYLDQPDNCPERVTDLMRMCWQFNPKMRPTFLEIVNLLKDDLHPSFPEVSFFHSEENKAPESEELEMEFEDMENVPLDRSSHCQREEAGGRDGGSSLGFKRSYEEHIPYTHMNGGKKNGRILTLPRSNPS
row,SMILES,residual activity
1,CC#CC(=O)Nc1cc2c(Nc3ccc(F)c(Cl)c3)ncnc2cn1,85%
2,O=[N+]([O-])c1ccc(-c2nc(-c3ccc(F)cc3)c(-c3ccncc3)[nH]2)cc1,109%
3,COc1cc2ncnc(Nc3ccc(NC(=O)c4ccccc4)cc3)c2cc1OC,92%
4,O=C(O)c1ccc2c3c1cccc3c(=O)n1c3ccccc3nc21,110%
5,Cc1cccc(-c2[nH]c(C(C)(C)C)nc2-c2ccc3c(c2)OCO3)n1,89%
6,CCN(CC)C(=O)c1ccc(Nc2nc(OCC3CCCCC3)c3nc[nH]c3n2)cc1,143%
7,O=C1Nc2ccc(Br)cc2/C1=C\c1cc2c([nH]1)CCCC2,79%
8,Cc1cc(Nc2nc(-c3ccccc3)nc3ccccc23)n[nH]1,5%
9,Oc1ccc(Nc2nc(-c3ccc(Cl)cc3)cs2)cc1,133%
10,Cc1cncc2cccc(S(=O)(=O)N3CCCN(C(=O)CN)C[C@H]3C)c12,70%
11,c1ccc2c(-c3ccncc3)c[nH]c2c1,70%

# Target: Insulin receptor (Homo sapiens) (UniProt P06213)
# Details: at 1 µM
row,SMILES,residual activity
1,Cn1cc(/C=C2\C(=O)Nc3ccc(S(N)(=O)=O)cc32)c2ccccc21,66%
2,COc1cc2ncnc(Nc3ccc(Oc4ccccc4)cc3)c2cc1OC,93%
3,O=c1cc(-c2cccc3c2Sc2ccccc2S3)oc(N2CCOCC2)c1,98%
4,Oc1ccc(-c2nc(-c3ccc(F)cc3)c(-c3ccncc3)[nH]2)cc1,97%
5,O=C1c2ccccc2-[n+]2ccc3c([nH]c4ccccc43)c21,101%
6,N#C/C(=C(\N)Sc1ccc(N)cc1)c1ccccc1C(F)(F)F,102%
7,CN(C)CCCn1cc(C2=C(c3c[nH]c4ccccc34)C(=O)NC2=O)c2ccccc21,100%
8,c1ccc(-c2n[nH]cc2-c2ccnc3ccccc23)nc1,99%
9,CC(=O)c1ccc(N2CCOCC2)cc1O,104%
10,CO[C@@H]1[C@H](N(C)C(=O)c2ccccc2)C[C@H]2O[C@]1(C)n1c3ccccc3c3c4c(c5c6ccccc6n2c5c31)C(=O)NC4,80%
11,N#CC(C#N)=C(N)/C(C#N)=C/c1ccc(O)cc1,98%
12,O=C(Nc1cccc(Nc2nccc(Nc3cccc(C(F)(F)F)c3)n2)c1)C1CC1,86%
13,N#Cc1cnc2cnc(NCc3cccnc3)cc2c1Nc1ccc(F)c(Cl)c1,72%
14,CC(=O)O/N=C1\C(=C2\C(=O)Nc3cc(Br)ccc32)Nc2ccccc21,102%
15,Cn1cnc2cc3c(Nc4cccc(Br)c4)ncnc3cc21,102%
16,CCC(=O)Nc1ccc2ncnc(Nc3cccc(Br)c3)c2c1,102%
17,O=c1c2ccccc2[nH]c(=S)n1CCN1CCC(=C(c2ccc(F)cc2)c2ccc(F)cc2)CC1,105%
18,CC[n+]1c(/C=C/N(C)c2ccccc2)n(-c2ccccc2)c2ccc(-c3nc4ccccc4s3)cc21,100%
19,O=Nc1c(-c2c(O)[nH]c3ccccc23)[nH]c2ccccc12,35%
20,CC#CC(=O)Nc1cc2c(Nc3ccc(F)c(Cl)c3)ncnc2cn1,103%
21,O=[N+]([O-])c1ccc(-c2nc(-c3ccc(F)cc3)c(-c3ccncc3)[nH]2)cc1,105%
22,COc1cc2ncnc(Nc3ccc(NC(=O)c4ccccc4)cc3)c2cc1OC,105%
23,O=C(O)c1ccc2c3c1cccc3c(=O)n1c3ccccc3nc21,104%
24,CCN(CC)C(=O)c1ccc(Nc2nc(OCC3CCCCC3)c3nc[nH]c3n2)cc1,47%
25,Cc1cc(Nc2nc(-c3ccccc3)nc3ccccc23)n[nH]1,36%
26,Oc1ccc(Nc2nc(-c3ccc(Cl)cc3)cs2)cc1,108%
27,Cc1cncc2cccc(S(=O)(=O)N3CCCN(C(=O)CN)C[C@H]3C)c12,97%
28,c1ccc2c(-c3ccncc3)c[nH]c2c1,97%

# Target: Insulin receptor (Homo sapiens) (UniProt P06213)
# Details: at 10 µM
# Remark: another data set of the same source
row,SMILES,residual activity
1,Cn1cc(/C=C2\C(=O)Nc3ccc(S(N)(=O)=O)cc32)c2ccccc21,64%
2,COc1cc2ncnc(Nc3ccc(Oc4ccccc4)cc3)c2cc1OC,91%
3,O=c1cc(-c2cccc3c2Sc2ccccc2S3)oc(N2CCOCC2)c1,99%
4,Oc1ccc(-c2nc(-c3ccc(F)cc3)c(-c3ccncc3)[nH]2)cc1,90%
5,O=C1c2ccccc2-[n+]2ccc3c([nH]c4ccccc43)c21,86%
6,N#C/C(=C(\N)Sc1ccc(N)cc1)c1ccccc1C(F)(F)F,92%
7,CN(C)CCCn1cc(C2=C(c3c[nH]c4ccccc34)C(=O)NC2=O)c2ccccc21,72%
8,c1ccc(-c2n[nH]cc2-c2ccnc3ccccc23)nc1,105%
9,CC(=O)c1ccc(N2CCOCC2)cc1O,97%
10,CO[C@@H]1[C@H](N(C)C(=O)c2ccccc2)C[C@H]2O[C@]1(C)n1c3ccccc3c3c4c(c5c6ccccc6n2c5c31)C(=O)NC4,72%
11,N#CC(C#N)=C(N)/C(C#N)=C/c1ccc(O)cc1,93%
12,O=C(Nc1cccc(Nc2nccc(Nc3cccc(C(F)(F)F)c3)n2)c1)C1CC1,97%
13,N#Cc1cnc2cnc(NCc3cccnc3)cc2c1Nc1ccc(F)c(Cl)c1,52%
14,CC(=O)O/N=C1\C(=C2\C(=O)Nc3cc(Br)ccc32)Nc2ccccc21,81%
15,Cn1cnc2cc3c(Nc4cccc(Br)c4)ncnc3cc21,100%
16,CCC(=O)Nc1ccc2ncnc(Nc3cccc(Br)c3)c2c1,100%
17,O=c1c2ccccc2[nH]c(=S)n1CCN1CCC(=C(c2ccc(F)cc2)c2ccc(F)cc2)CC1,101%
18,CC[n+]1c(/C=C/N(C)c2ccccc2)n(-c2ccccc2)c2ccc(-c3nc4ccccc4s3)cc21,92%
19,O=Nc1c(-c2c(O)[nH]c3ccccc23)[nH]c2ccccc12,19%
20,CC#CC(=O)Nc1cc2c(Nc3ccc(F)c(Cl)c3)ncnc2cn1,98%
21,O=[N+]([O-])c1ccc(-c2nc(-c3ccc(F)cc3)c(-c3ccncc3)[nH]2)cc1,95%
22,O=C(O)c1ccc2c3c1cccc3c(=O)n1c3ccccc3nc21,85%
23,CCN(CC)C(=O)c1ccc(Nc2nc(OCC3CCCCC3)c3nc[nH]c3n2)cc1,7%
24,N#CCCc1ccc2c(c1)-c1[nH]c3ccc([N+](=O)[O-])cc3c1CC(=O)N2,76%
25,Cc1cc(Nc2nc(-c3ccccc3)nc3ccccc23)n[nH]1,7%
26,Oc1ccc(Nc2nc(-c3ccc(Cl)cc3)cs2)cc1,103%
27,Cc1cncc2cccc(S(=O)(=O)N3CCCN(C(=O)CN)C[C@H]3C)c12,76%
28,c1ccc2c(-c3ccncc3)c[nH]c2c1,87%
